Results reported in ChEMBL document CHEMBL4513216, “Probing the Open Global Health Chemical Diversity Library for Multistage-Active Starting Points for Next-Generation Antimalarials” (ACS Infect Dis, 2020).
The whole screen tested about 69,000 compounds, of which about 8,600 (12%) showed an effect of 50% or more. The entries come from a sample that favours strong results as a whole.

System: Plasmodium berghei
Test: Screen against P. berghei liver stage (PbLuc), transformed with Luciferase, at 10uM
Format: functional, HepG2
Conditions: tested at 10 uM

SMILES | INHIBITION
Cc1nc(C)n(C2CCCN(C(=O)c3ccc(CN(C)C)cc3)C2)n1 (configuration not stated) | 5.45%
O=S(=O)(c1cccs1)N1CC[C@H]2[C@H]1CCN2CC1CC1 | 2.58%
COc1ccc(-c2nccn2CCN2CCCCC2)c(OC)c1OC | 55%
CCC(C)N(Cc1cnc(NCC(=O)O)nc1)Cc1ccsc1 (configuration not stated) | 41.3%
CC1CCCCN1CCNC(=O)c1scnc1Cl (configuration not stated) | 0.411%
O=c1n(Cc2cccc(C(F)(F)F)c2)nc2ncccn12 | -39.3%
Clc1cccc(C(CNCc2cccnc2)N2CCOCC2)c1 (configuration not stated) | 23.2%
Cc1nc(-c2cnn(C)c2)nc2c1CN(C(=O)c1ccc[nH]1)CC2 | 57.1%
C[C@]1(O)CN(CC(=O)N2CCCC2)CC[C@@H]1Oc1cccc(F)c1 | 41.2%
COc1cccc(-n2cc(CN(C)Cc3ccnc(C(C)C)n3)cn2)c1 | 15.005%
Cc1ccc(N2CC3(COCCN(Cc4nccs4)C3)OCC2=O)s1 (configuration not stated) | -17%
O=C(Nc1ccccc1Cl)N1CCN(CC2CC2)[C@@H]2CS(=O)(=O)C[C@@H]21 | 52.2%
CCC(C)N(Cc1sccc1C)C(=O)c1cc(N)ccn1 (configuration not stated) | 43.9%
O=C(C1CCS(=O)(=O)CC1)N1CCC(c2ccc(F)cc2)C1 (configuration not stated) | -9.51%
Cc1cccn2c(=O)cc(OC(=O)c3ccccc3Cl)nc12 | 26.7%
c1cc(-c2ccc3nc(C4CCN(CC5CC5)CC4)nn3c2)cs1 | 23.6%
Cn1ncc2c(N[C@@H]3C[C@H]4CC[C@@H]3C4)nc(-c3ccncc3)nc21 | 35.1%
O=C1CCN(C(=O)NCc2ccccc2Oc2ccccc2)CCN1 | 11.4%
O=C(c1ccccc1F)N1C[C@@H]2COC[C@]2(COCc2cccnc2)C1 | 10%
CC(C)c1noc(CN2CCN(C(=O)c3ccncc3F)CC2)n1 | -29.1%
FC(F)(F)c1cc(C2CCCN(c3ncccn3)C2)n2ccnc2n1 (configuration not stated) | 7.43%
Cc1nn(C)c2cnn(Cc3ccc(C(=O)NCC4CC4)o3)c12 | 38.3%

SMILES | INHIBITION
Cc1cnc(N2CCC3(CC2)COCCN(C(C)C)C3)nc1 | 12.2%
CC(NC(=O)C1=NN(C)C(=O)CC1)c1cccc(Cl)c1 (configuration not stated) | 24.3%
CN(Cc1cc(=O)c(O)co1)C1CCN(c2ccc(F)cc2)CC1 | 53.5%
Cc1cccnc1[C@H](C)NC(=O)c1cccc(CC2CCNCC2)c1 | 15%
CC(NC(=O)NC1CCN(Cc2ccncc2)CC1)c1ccc(F)cc1 (configuration not stated) | 75.7%
Cc1ccc2c(c1)C(=O)NCC1(CCN(C(=O)c3scnc3C)CC1)O2 | 15.9%
Cc1nonc1CN(C)Cc1cnn(-c2ccc(F)cc2)c1 | -23.4%
O=C1C[C@@H]2CC[C@H](CN1)N2C(=O)CCc1ccc2c(c1)OCO2 | 17.6%
Cc1ccc2c(c1)c(CNC(C)Cn1nc(C)cc1C)nn2C (configuration not stated) | 10.9%
Cc1oc(-c2nc(C#N)c(NC(C)(C)C)o2)cc1S(=O)(=O)N1CCCC1 | 40.1%
Cn1nc2c(cc1=O)CN(Cc1nc(-c3cccnc3)no1)CC2 | 13.3%
CCNC(=O)CC1CC2(CCN(C(C)=O)CC2)c2cc(F)ccc21 (configuration not stated) | 31.4%
COCCN1CCC2(COCc3cnc(-c4ccccc4)nc32)C1 (configuration not stated) | 6.79%
COc1ccc(-c2cn(CCn3c(C)cc(C)nc3=O)nn2)cn1 | 51.4%
COc1ccccc1OCCC(=O)NC1CCc2nc(C)cn2C1 (configuration not stated) | 34.6%
CN(C)Cc1csc(-c2nccn2Cc2ccc(C(=O)O)cc2)c1 | 37.4%
Cn1cc(CN2CCC(F)(F)C3(CCN(c4ncc(F)cn4)C3)C2)cn1 (configuration not stated) | 12.5%
OC(CN(Cc1ccccc1)Cc1ccncc1)c1cccs1 (configuration not stated) | 7.11%
COc1ccccc1CN(C)Cc1ccnc(C2CCCO2)n1 (configuration not stated) | 14.755%
O=C(COc1ccc(F)cc1F)N1CCOCC(O)(CN2CCCC2)C1 (configuration not stated) | 11.8%
CCOC(=O)N(C)CC(=O)NCCc1coc(-c2ccc(C)cc2)n1 | 11.4%
CC(=O)Nc1cc(C2CC2)nn1-c1nc(C)c(C)c(=O)[nH]1 | 72.4%

SMILES | INHIBITION
CC(C)(CNC(=O)c1ccc(Cl)o1)NC(=O)OC(C)(C)C | -60.9%
Cc1cc(C)c2nc(CN3CCC(CN)CC3)cc(O)c2c1 | 34.9%
CC(C)C(=O)N1CCC(C)(c2cc[nH]n2)CC1 | -16.9%
Cc1c[nH]c(C2COCCN2S(=O)(=O)c2cn[nH]c2)n1 (configuration not stated) | -8.12%
Cc1nnc(CN(C)CC2CCCCC2)o1 | 27.5%
COc1ccc(CN2CCC(c3cc(O)nc(C)n3)C2)c(OC)c1 (configuration not stated) | -12.2%
Cn1nccc1CCC(=O)N1CCC(c2cnccn2)CC1 | 54.4%
COc1ccc(-c2cc(C3CCCNC3)ccn2)cc1 (configuration not stated) | -3.02%
CCC(C)NC(=O)c1cccc(CNCc2csc(C(C)C)n2)c1 (configuration not stated) | 64.5%
CCN(C)c1ncnc2c1CCN(Cc1ccc(F)cc1)CC2 | 22.5%
COCCNC(=O)Nc1ccc(F)c(C(N)=O)c1 | 39.8%
Cc1ccc(CN2CCN(C3CCSCC3)CC2CCO)o1 (configuration not stated) | 48%
CNC(=O)C1CN(Cc2cc(C)on2)CCN(C2CCOCC2)C1 (configuration not stated) | -3.94%
CCC(O)Cn1cc(C2=CCN(Cc3ccc(OC)cc3)CC2)cn1 (configuration not stated) | -8.97%
CC(C)NC(=O)[C@H]1C[C@H]2CN(C(=O)NCc3ccccc3)C[C@@H]1O2 | -43.8%
CCCn1nc(C(=O)N(C)Cc2cnn(C)c2)ccc1=O | 48.7%
O=C(CCn1cnc2ccccc21)N1CCN2CCCCC2C1 (configuration not stated) | 40.1%
NC(=O)c1cn[nH]c1NC(=O)c1ccc2c(c1)OCO2 | -16.4%
Cc1cccc(C)c1Nc1noc2c1CN(C(=O)c1ccnn1C)CC2 | 45.5%
Cn1cc(C2CCCN2C(=O)Cn2ccc3ccccc32)cn1 (configuration not stated) | 23.1%
CCC1CN(C)c2ccccc2CN1CCn1cncn1 (configuration not stated) | 40.6%
CCc1ccc(CNC[C@H]2C[C@@H](CO)N(C)[C@H]2c2ccccc2F)o1 | -3.96%

SMILES | INHIBITION
Cc1ccc(N2CCN(C(=O)C3CN(C)C(=O)N3)CC2=O)cc1 (configuration not stated) | 17.8%
O=C1OCCN1Cc1nc(C2(c3ccc(F)cc3)CCOC2)no1 (configuration not stated) | -73.4%
CCCC(O)CN1CCC(=O)N(CC2CC2)Cc2cc3c(cc21)OCO3 (configuration not stated) | 10.9%
CC(C)C(C(=O)N1CCC(N(C)c2cccnn2)CC1)n1cncn1 (configuration not stated) | 36.9%
Cc1ccc(NC(=O)CNC(C)Cc2ccsc2)cc1F (configuration not stated) | 52.2%
COC(=O)Cn1c(=O)[nH]c2cn(-c3ccccc3)c(=O)n21 | -4.56%
Cc1cncc(C(=O)N2CCCC(O)(CN3CCCC3)C2)c1 (configuration not stated) | 4.13%
COCC(=O)N[C@H](C(=O)NC(C)c1cccc(C)c1C)C(C)C (some centres not stated) | 28.7%
COc1ccc(C)cc1CN1CCCC1Cn1nc(C)nc1C (configuration not stated) | 25.3%
COc1ccccc1C1(CNc2cn[nH]c(=O)c2Cl)CCOCC1 | -9.69%
c1cncc(N2CC[C@@H]3CN(CC4CC4)C[C@@H]3C2)c1 | 57.4%
CCn1nc(C)cc1C(=O)OCC1CC(=O)N(Cc2ccccc2)C1 (configuration not stated) | 10.1%
Cc1noc(C)c1C(=O)N1C[C@@H]2C[C@@H](c3ccncn3)O[C@@H]2C1 | -10.9%
CCC(NC(=O)c1cc(CC(C)C)nn1C)c1cc(C)ccn1 (configuration not stated) | -1.15%
CN(C)c1cc(NCc2cnc3n2CCN(CC2CC2)CC3)ncn1 | 17.2%
COc1ccc(CN2CCOCC3(CCN(C4CCOCC4)C3)C2)cc1 (configuration not stated) | 11.6%
CC(Nc1cnn(C)c(=O)c1Cl)c1ccc(F)cc1 (configuration not stated) | 65.9%
CN1CCCC1CCn1ccnc1-c1nc2ccccc2[nH]1 (configuration not stated) | 53.9%
COCC(NC(=O)c1cc(C)n(C)n1)c1cccc(C(F)(F)F)c1 (configuration not stated) | -0.532%
O=C(NC[C@H]1OC[C@@H](NC2COC2)[C@@H]1O)C1CCCC1 | 29%
Cc1cccc(CN(Cc2ccccn2)Cc2ncc(C(C)(C)C)o2)c1 | 71.5%
CC(C)c1ncc2c(n1)CN(c1ncnc3[nH]ccc13)CC2 | 63.4%

SMILES | INHIBITION
COCC1CC2(CCN(Cc3cccnc3)CC2)CN1c1ncccn1 (configuration not stated) | 22.2%
Cc1nc(CN2CCC3(CC2)NC(=O)CC3c2ccccc2)cs1 (configuration not stated) | 34.1%
Cn1cnnc1C1CCCN1C(=O)Nc1cccc(OC(F)F)c1 (configuration not stated) | 30.7%
CN(C(=O)Cc1ccccc1F)C1CCN(c2ccccn2)CC1 | 52.3%
Cc1cnc(C)c(N2CCC(Cc3ccccc3Cl)(C(=O)O)CC2)n1 | 13.5%
CCCN1CCC=C(C2c3nc[nH]c3CCN2C(=O)c2ccco2)C1 (configuration not stated) | 25.1%
Cc1nn(C)cc1CN1CCCC(n2c(=O)oc3ccccc32)C1 (configuration not stated) | 43.35%
Cc1noc(C)c1CC(=O)NCC(C(C)C)N1CCOCC1 (configuration not stated) | 58.2%
CSCCc1c(-c2ccccc2)ncn1CCNc1cccnc1 | 63.6%
NC(=O)c1nnn(-c2ccc(Cl)cc2)n1 | -27.1%
CN1C(=O)CC(c2cnn(C)c2)C12CCN(C(=O)c1ccncc1)CC2 (configuration not stated) | 42.7%
CS(=O)(=O)c1cncnc1C1CCCN(C(=O)Cc2ccccc2F)C1 (configuration not stated) | 17.985%
Cc1cnn(CCNCC(=O)N(C)C(C)c2ccccc2)c1 (configuration not stated) | 19.7%
Cn1ccc(C(=O)NCCOc2ccc3c(c2)CCC3)cc1=O | -15.5%
c1csc(-c2nc(CN3CCCCC3Cn3cncn3)cs2)c1 (configuration not stated) | 42%
Cc1ccsc1CN(CCN(C)C)C(=O)c1cc2ccccc2[nH]1 | 71%
Cc1noc(C)c1CCC(=O)N1CCOCC1CC(=O)N1CCCC1 (configuration not stated) | -14.1%
Cc1nc(C2CCN(S(C)(=O)=O)CC2)nc(N2CCCC2)c1C | 11.25%
CSc1nccc(N2CCC(NCCN3CCOCC3)CC2)n1 | 53.6%
